# HSF1 inh: HSF1 inhibition | 300,000 tested, 0.77% active | NIH3T3-HGL HSE-luciferase, MG132-induced, luminescence 8 h; stronger effect = lower value | activity change, negative = inhibition, % at 7.5 µM (by protocol);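 active = more than half of replicate wells show activity change below -50%, luminescence cut by over half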;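 also: luciferase reports HSF-1 transcriptional activity via heat shock element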
# HSF-1 act: increases HSF-1 driven luciferase reporter signal. NIH3T3-HGL HSF-1 luciferase reporter, MG132, 8 h; 100% = twice DMSO control signal. activation, % at 9 µM. 300,000 tested, 1.7% active. AID 504408;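 active = mean replicate activation of at least 50% with a set share of replicates each reaching 50%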
# FXN GAA850 act: increases GAA850 frataxin promoter reporter activity; HEK293 lucGAA850 FXN promoter luciferase reporter, 24 h; percent of 10 µM SAHA response; activation, % at 6 µM; 360,000 tested, 0.56% active; AID 540364;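 active = activation above the average of all compounds screened plus 3 SD, cutoff fixed separately per campaign, cut at about 7.5% in these data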
# NR0B1 inh: inhibitors of human orphan nuclear receptor DAX1 (NR0B1) | inhibition, % at 6.75 µM | P51843 | HEK293 Gal4-DAX1 luciferase reporter, luminescence | 340,000 tested, 0.99% active;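 active = inhibition above the mean over all tested compounds plus 3 SD, cut at about 4.2% in these data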;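 also: inhibition shows as a rise in luminescence from relieved DAX1 repression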
# Target sequence (P51843 207-470 limits assumed): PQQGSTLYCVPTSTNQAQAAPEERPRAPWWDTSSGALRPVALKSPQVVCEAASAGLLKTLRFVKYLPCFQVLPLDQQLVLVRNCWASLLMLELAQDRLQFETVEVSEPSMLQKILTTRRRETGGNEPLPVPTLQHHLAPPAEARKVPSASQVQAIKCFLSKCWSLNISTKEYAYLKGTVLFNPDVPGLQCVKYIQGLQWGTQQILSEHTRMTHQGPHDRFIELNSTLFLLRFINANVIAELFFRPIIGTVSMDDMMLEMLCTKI
# AHR act: activators of human aryl hydrocarbon receptor | AHR-responsive luciferase reporter cells, luminescence | activation, % at 5 µM | 320,000 tested, 2.5% active; in the data active = activation above about 47%
# Hits are given with their value; - = inactive; . = not tested or not shown. In the library only some 5.4% were active in any assay of this set; here they are far more common.
SMILES,HSF1 inh,HSF-1 act,FXN GAA850 act,NR0B1 inh,AHR act
Brc1ccc2[nH]c3c(N4CCc5ccccc5C4)ncnc3c2c1,-,58,.,.,51
Nc1ccc(N=Nc2ccccc2)c(N)n1,-,-,-,-,-
Cc1ccc(Nc2nc(N)nc(CSc3nccn3C)n2)c(C)c1,-,-,-,-,48
Cc1ccc(SCc2nc(N)nc(Nc3ccccc3C)n2)cc1C,-,-,-,-,-
Cc1ccc(-c2cc3nc(C)cc(C)n3n2)cc1,-,-,-,-,61.9
COc1cc(NC(=O)CSc2nc(C)cs2)cc(OC)c1,-81,-,-,-,-
O=C(NCCCN1CCOCC1)c1cc(-c2ccc(Br)cc2)nc2ccccc12,-,-,-,-,75
CCOC(=O)CSc1nc(Cc2ccccc2)nc2ccccc12,-,-,-,4.3,-
CC1CCN(c2ccccc2NC(=O)c2ccc(C#N)cc2F)CC1,-,-,-,.,71
COc1ccc(S(=O)(=O)N2CCC(C(=O)NCCc3c[nH]c4ccccc34)CC2)cc1,-,-,-,-,-
CCCCCCOC(=O)c1ccc(OC(=O)c2cccnc2)cc1,-,58,-,-,-
O=C(NC(=S)N1CCCCC1)c1csc([N+](=O)[O-])c1,-,-,-,.,-
OC(COc1c(F)cc(Br)cc1F)CN1CCN(c2ccc(F)cc2)CC1 (centres undefined),-87.4,-,-,-,-
O=C(NCCC(=O)N1CCN(c2ccccn2)CC1)c1ccc([N+](=O)[O-])cc1,.,.,-,-,-
COc1ccc(OCCCn2cc(/C=C3/C(=N)N4C=C(C)SC4=NC3=O)c3ccccc32)cc1,-,-,-,-,-
O=C(NC1CC1)c1cccc(NC(=O)c2cnn(-c3ccccc3)n2)c1,.,.,-,-,59
CCOC(=O)c1cc(-c2ccccc2)n(CCC(=O)O)c1C,-,-,-,4.4,-
CC1(C)CC(=O)N(c2cccc(C(F)(F)F)c2)C(=O)C1,-,-,-,-,-
CCN(CC(=O)Nc1ccc(OC)cc1)CC(=O)Nc1sc2c(c1C(=O)OC)CCCC2,.,.,-,-,-
CCCOC(=O)Nc1cc(OC)ccc1[N+](=O)[O-],-,-,-,4.7,-
O=C(CCC(=O)Nc1ccccc1Cl)NNC(=O)C1CCCCC1,.,.,-,-,-
O=C(Nc1ccsn1)c1ccc(Cl)cc1Cl,-,-,-,4.5,-
Cc1cc2ccccc2c(=O)n1CC(=O)Nc1ccc2c(c1)OCO2,-68,-,-,-,-
C=CCSc1n[nH]c(-c2ccc(OCCCC)cc2)n1,-,65.6,-,-,-
COc1cc(NC(=O)c2cccnc2)c(Cl)cc1NC(=O)c1ccc(Cl)cc1,-,-,-,-,63.5
SMILES,HSF1 inh,HSF-1 act,FXN GAA850 act,NR0B1 inh,AHR act
Brc1ccc2[nH]c3c(NCc4ccccn4)ncnc3c2c1,-,-,-,.,78
N#CC1=C(O)CCCn2c1nc1ccccc1c2=O,-,-,-,-,-
COc1ccc(C(=O)Nc2nnc(-c3ccccc3)s2)cc1,-,-,-,-,.
CN(CCOC(=O)c1ccc2c(c1)OCO2)C(C)(C)C,.,.,-,-,-
COc1ccc(NC(=O)Nc2cc(C)ccn2)cc1,.,.,-,-,.
CC(C)(C)OC(=O)N/N=C\C=C\c1ccc2c(c1)OCO2,-,56,-,-,-
Cc1cc(C)c(NC(=O)CCCn2c(=O)oc3ccccc32)c(C)c1,.,.,-,-,-
Cc1ccc(NC(=O)c2cc(NC(=O)c3ccccc3C(=O)O)ccc2N2CCCCC2)cc1,-,60,-,-,-
COc1ccc(OC)c(Nc2nc(-c3sc(NC(=O)C(C)(C)C)nc3C)cs2)c1,-,-,-,-,61
COc1ccccc1C(=O)NCC(=O)N/N=C/c1ccncc1,-,-,-,-,-
CC(=O)ONC(=Nc1ccccc1)c1nonc1N,-,-,-,5.2,-
CC1CCC(NC(=O)C2c3ccccc3C(=O)N2CCCN2CCOCC2)CC1 (centres undefined),-,-,-,4.7,-
COc1ccc(CC(=O)Nc2nnc(C(C)(C)C)s2)cc1OC,-,-,-,-,-
CCCC(=O)NC(c1ccc(OC)cc1)c1ccc2cccnc2c1O (centres undefined),-,-,-,-,-
c1cc2c(cc1Nc1nc(-c3ccc4c(c3)OCO4)cs1)OCCO2,-,-,-,-,-
O=C(Cn1cnc2sc3c(c2c1=O)CCCC3)NCC(=O)Nc1ccc(F)cc1F,-,-,-,-,-
Cc1cccc(C(=O)OCC(=O)NCCCc2ccccc2)c1O,-,-,-,-,-
NC(=O)c1cc(Br)cc2c3c([nH]c12)CCCC3,-,-,-,-,64
CCc1ccc(NC(=O)C/C(C)=N/NC(=O)COc2ccc(C)cc2Br)cc1,-,59,-,-,-
O=C(CNC(=O)Cc1ccccc1)NCc1cccc(C(F)(F)F)c1,-,-,-,-,-
C(=N/n1c2ccccc2c2ccccc21)/c1ccco1,-,-,-,-,51
COc1ccc(CN2CCN(C(=O)c3c(-c4ccccc4)noc3C)CC2)cc1F,.,.,-,-,-
CCOC(=O)C1(CCOc2ccccc2)CCN(Cc2cc(OC)c3c(c2)OCO3)CC1,-,57,-,-,-
CCn1cnc2cc(NCc3nc4ccccc4n3Cc3ccccc3)ccc21,-,-,-,-,73.1
Cc1cc(-c2ccc(F)cc2)nc2cc(C(N)=O)nn12,-,-,-,-,-
SMILES,HSF1 inh,HSF-1 act,FXN GAA850 act,NR0B1 inh,AHR act
CNc1ccc(C(=O)N2CCN(S(=O)(=O)c3ccc4c(c3)OCCCO4)CC2)cc1[N+](=O)[O-],-,-,-,-,-
COc1ccc(/C=C/C(=O)N2CCN(C)CC2)cc1OC,-,-,-,-,-
Cc1ccc(C(=O)C(C)[n+]2cccc(C(N)=O)c2)cc1 (centres undefined),-,-,-,7.1,-
C/C(CCc1ccccc1)=N/NC(=O)C(=O)NC(C)c1ccccc1 (centres undefined),-,-,-,-,-
CCOC(=O)Cn1nnnc1C(CC)N(Cc1cc2ccc(C)cc2[nH]c1=O)C1CCCC1 (centres undefined),-,69,-,-,-
Cc1cc(C(=O)COC(=O)c2ccccc2Br)c(C)n1CC1CCCO1 (centres undefined),-91,-,-,-,-
CCN1C(=O)c2cccc3c(S(=O)(=O)NCc4ccccc4)ccc1c23,.,.,-,-,-
CCCn1c(NC(=O)c2ccccc2Br)nc2ccccc21,-,-,-,-,47
Cc1csc(SCC(=O)Nc2cc(S(=O)(=O)N3CCCC3)ccc2Cl)n1,-54,-,-,-,-
COc1ccc(NC(=O)CC(C)n2ccnc2)cc1 (centres undefined),-,-,-,-,-
Cc1ccc(-c2ccc(C(=O)NCc3ccccc3)o2)c2ccccc12,-,-,-,-,-
COc1cccc(-c2nn(-c3ccccc3)cc2CN2CCCO2)c1,-,-,-,-,-
Cc1ccc2c(c1)c1c3n2CCN(C=O)C3CCC1 (centres undefined),-,-,-,-,53

# Source: PubChem BioAssay
